This passage reports growth inhibition results from PubChem BioAssay (NCI).

The nature of assay [1]: NCI Yeast Anticancer Drug Screen. Data for the rad50 strain (AID 155).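 Also: 0% = growth of vehicle-only cultures of the same strain.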 Conditions: S. cerevisiae rad50 strain growth inhibition, hits give high values. The essentials: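 Genetically altered yeast (DNA repair pathway); compound treatment; growth inhibition vs vehicle ctrl.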
Assay [2] can be described thus: NCI Yeast Anticancer Drug Screen. Data for the mec2-1 strain (AID 157). Conditions: S. cerevisiae mec2-1 strain, hits give high values. The essentials: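 Mutant yeast (mec2-1) grown with compound; growth inhibition relative to vehicle control reported.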
Assay [3] can be described thus: NCI Yeast Anticancer Drug Screen. Data for the sgs1 mgt1 strain (AID 161).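 Also: 0% = growth of cultures given vehicle only.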 Conditions: S. cerevisiae sgs1 mgt1 strain, hits give high values. In a few lines:
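Percent growth inhibition was derived by comparing compound-exposed mutant yeast with vehicle-exposed cultures. The strain carries alterations in DNA damage repair.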

The nature of assay [4]: NCI Yeast Anticancer Drug Screen. Data for the cln2 rad14 strain (AID 165).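 Also: 0% = growth equal to vehicle treated cultures.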 Conditions: S. cerevisiae cln2 rad14 strain, hits give high values. The essentials:
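Readout is yeast growth inhibition versus vehicle-treated controls, using a strain with cln2 and rad14 alterations exposed to compound.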

The nature of assay [5]: NCI Yeast Anticancer Drug Screen. Data for the bub3 strain (AID 167). Conditions: S. cerevisiae bub3 mutant strain, hits give high values. In a few lines:
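Yeast carrying a defined mutation is treated with each compound, and growth is compared with that of vehicle-exposed cells to give inhibition.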

A short description of assay [6]: NCI Yeast Anticancer Drug Screen. Data for the mlh1 rad18 strain (AID 175). Conditions: S. cerevisiae mlh1 rad18 strain growth inhibition, hits give high values. The essentials:
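Genetically defined yeast (DNA repair-deficient) exposed to compounds; growth inhibition determined relative to vehicle.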

Where [7] appears, read: at 5.0 µM (retest, dose inferred, filed as 0.5).
Setting [8] is: at 50.0 µM (retest, dose inferred, filed as 5.0).

About 79,000 compounds went through this panel and 15% of them were active in at least one assay; those are over-represented in the sample as a whole. Unmarked numbers belong to inactive results. Activity calls are given as the source filed them. Rule as the data show it: active = growth inhibition above about 70%; inactive = the rest.

Turning to `CCCCCCN(CCCCCC)CCC(=O)c1ccc2cc(Cl)c3ccccc3c2c1`, the growth inhibition in assay [1] (setting [7]) was 29%; in assay [1] (setting [8]) it was 90% (active); in assay [1] (at 50.0 µM), 78.4% (active); in assay [2] (setting [7]), -28%; in assay [2] (setting [8]) it was 95% (active); in assay [2] (at 50.0 µM), 82% (active). For the same compound, the growth inhibition was 33% in assay [3] (setting [7]); 95% (active) in assay [3] (setting [8]); 78.2% (active) in assay [3] (at 50.0 µM); 3% in assay [4] (setting [7]); 88% (active) in assay [4] (setting [8]); 31.8% in assay [4] (at 50.0 µM). Moreover, the growth inhibition was 5% in assay [5] (setting [7]); 94% (active) in assay [5] (setting [8]); 33.2% in assay [5] (at 50.0 µM); 17% in assay [6] (setting [7]); 91% (active) in assay [6] (setting [8]); 87.8% (active) in assay [6] (at 50.0 µM).
As for `CC[N+](CC)(CC)Cc1ccc(C[N+](CC)(CC)CC)cc1`, the growth inhibition in assay [1] (setting [7]) is 8%; in assay [1] (setting [8]) it was -4%; in assay [1] (at 50.0 µM), 16.9%; in assay [2] (setting [7]), 1%; in assay [2] (setting [8]), -2%; in assay [2] (at 50.0 µM), 54.2%. In addition, the growth inhibition in assay [3] (setting [7]) was 6%; in assay [3] (setting [8]) it was -15%; in assay [3] (at 50.0 µM), -0.8%; in assay [4] (setting [7]), 4%; in assay [4] (setting [8]), 7%; in assay [4] (at 50.0 µM), 92.4% (active). Besides, the growth inhibition in assay [5] (setting [7]) is 5%; in assay [5] (setting [8]), -4%; in assay [5] (at 50.0 µM), 95.5% (active); in assay [6] (setting [7]), 2%; in assay [6] (setting [8]) it was -4%; in assay [6] (at 50.0 µM) it was 17.4%.
As for `CCCCOc1ccc(-c2c(COC(=O)NC)c(COC(=O)NC)c(C)n2C)cc1`, the growth inhibition in assay [1] (setting [7]) is 23%; in assay [1] (setting [8]) it was 94% (active); in assay [1] (at 50.0 µM), 85.3% (active); in assay [2] (setting [7]), 14%; in assay [2] (setting [8]), 97% (active); in assay [2] (at 50.0 µM), 89.5% (active). In addition, the growth inhibition is 21% in assay [3] (setting [7]); 99% (active) in assay [3] (setting [8]); 90% (active) in assay [3] (at 50.0 µM); 19% in assay [4] (setting [7]); 85% (active) in assay [4] (setting [8]); 89% (active) in assay [4] (at 50.0 µM). The growth inhibition is 17% in assay [5] (setting [7]); 99% (active) in assay [5] (setting [8]); 87.3% (active) in assay [5] (at 50.0 µM); 20% in assay [6] (setting [7]); 96% (active) in assay [6] (setting [8]); 88.2% (active) in assay [6] (at 50.0 µM).
On to `O=C(CC1(O)C(=O)Nc2c(Cl)cc(Cl)cc21)c1ccc(Br)cc1Br` (configuration not stated), for which the growth inhibition in assay [1] (setting [7]) is 55%; in assay [1] (setting [8]), 98% (active); in assay [1] (at 50.0 µM), 92.3% (active); in assay [2] (setting [7]), 96% (active); in assay [2] (setting [8]), 99% (active); in assay [2] (at 50.0 µM) it was 90.8% (active). Moreover, the growth inhibition in assay [3] (setting [7]) is 97% (active); in assay [3] (setting [8]) it was 92% (active); in assay [3] (at 50.0 µM), 91.3% (active); in assay [4] (setting [7]), 94% (active); in assay [4] (setting [8]), 93% (active); in assay [4] (at 50.0 µM), 90.7% (active). The growth inhibition in assay [5] (setting [7]) was 97% (active); in assay [5] (setting [8]), 93% (active); in assay [5] (at 50.0 µM), 93.8% (active); in assay [6] (setting [7]), 58%; in assay [6] (setting [8]) it was 98% (active); in assay [6] (at 50.0 µM) it was 92.2% (active).
As for `COC(=O)C1=C(C)NC(c2ccc(OC)cc2OC)C(C(=O)OC)=C1C` (configuration not stated), the growth inhibition in assay [1] (setting [7]) is 4%; in assay [1] (setting [8]), 21%; in assay [1] (at 50.0 µM), 68.7%; in assay [2] (setting [7]), 3%; in assay [2] (setting [8]) it was 11%; in assay [2] (at 50.0 µM) it was 25.6%. For the same compound, the growth inhibition was 1% in assay [3] (setting [7]); 14% in assay [3] (setting [8]); 76.8% (active) in assay [3] (at 50.0 µM); -3% in assay [4] (setting [7]); 4% in assay [4] (setting [8]); 25.6% in assay [4] (at 50.0 µM). Moreover, the growth inhibition was 1% in assay [5] (setting [7]); 16% in assay [5] (setting [8]); 49.7% in assay [5] (at 50.0 µM); -1% in assay [6] (setting [7]); 24% in assay [6] (setting [8]); 58% in assay [6] (at 50.0 µM).
For the compound `Nc1ncnc2nc[nH]c12.[Ag]`, the growth inhibition was 98% (active) in assay [1] (setting [7]); 99% (active) in assay [1] (setting [8]); 99.3% (active) in assay [1] (at 50.0 µM); 99% (active) in assay [2] (setting [7]); 100% (active) in assay [2] (setting [8]); 99.7% (active) in assay [2] (at 50.0 µM). Besides, the growth inhibition was 97% (active) in assay [3] (setting [7]); 99% (active) in assay [3] (setting [8]); 99.7% (active) in assay [3] (at 50.0 µM); 99% (active) in assay [4] (setting [7]); 99% (active) in assay [4] (setting [8]); 98.5% (active) in assay [4] (at 50.0 µM). In addition, the growth inhibition is 99% (active) in assay [5] (setting [7]); 99% (active) in assay [5] (setting [8]); 99.5% (active) in assay [5] (at 50.0 µM); 97% (active) in assay [6] (setting [7]); 99% (active) in assay [6] (setting [8]); 99.7% (active) in assay [6] (at 50.0 µM).
`Cc1cccc(NC(=O)Oc2ccc(Cl)c3cccnc23)c1`: the growth inhibition in assay [1] (setting [7]) is 75% (active); in assay [1] (setting [8]), 99% (active); in assay [1] (at 50.0 µM) it was 88.5% (active); in assay [2] (setting [7]), 57%; in assay [2] (setting [8]), 99% (active); in assay [2] (at 50.0 µM), 88.7% (active). Besides, the growth inhibition in assay [3] (setting [7]) was 97% (active); in assay [3] (setting [8]), 99% (active); in assay [3] (at 50.0 µM) it was 91.8% (active); in assay [4] (setting [7]), 95% (active); in assay [4] (setting [8]), 99% (active); in assay [4] (at 50.0 µM) it was 89.9% (active). Also, the growth inhibition in assay [5] (setting [7]) is 82% (active); in assay [5] (setting [8]), 67%; in assay [5] (at 50.0 µM), 85.5% (active); in assay [6] (setting [7]), 72% (active); in assay [6] (setting [8]), 99% (active); in assay [6] (at 50.0 µM) it was 88.8% (active).
For `O=C(O)CCCCCCCCCC[S+](CCO)CCO`, the growth inhibition in assay [1] (setting [7]) is -2%; in assay [1] (setting [8]) it was 31%; in assay [1] (at 50.0 µM) it was 43.2%; in assay [2] (setting [7]) it was 3%; in assay [2] (setting [8]), 29%; in assay [2] (at 50.0 µM) it was 26.4%. Moreover, the growth inhibition is 2% in assay [3] (setting [7]); 50% in assay [3] (setting [8]); 62.1% in assay [3] (at 50.0 µM); 20% in assay [4] (setting [7]); 12% in assay [4] (setting [8]); 67.5% in assay [4] (at 50.0 µM). In addition, the growth inhibition was 3% in assay [5] (setting [7]); 12% in assay [5] (setting [8]); 37.4% in assay [5] (at 50.0 µM); 1% in assay [6] (setting [7]); 44% in assay [6] (setting [8]); 34.5% in assay [6] (at 50.0 µM).
On to `Cc1ccc2c(c1)C1(SC(C)C(=O)N1c1ccc(F)cc1)C(=O)N2` (configuration not stated), for which the growth inhibition in assay [1] (setting [7]) is 11%; in assay [1] (setting [8]) it was 98% (active); in assay [1] (at 50.0 µM) it was 99% (active); in assay [2] (setting [7]), 15%; in assay [2] (setting [8]), 99% (active); in assay [2] (at 50.0 µM) it was 98.8% (active). Also, the growth inhibition is 14% in assay [3] (setting [7]); 98% (active) in assay [3] (setting [8]); 98.8% (active) in assay [3] (at 50.0 µM); 11% in assay [4] (setting [7]); 98% (active) in assay [4] (setting [8]); 97.8% (active) in assay [4] (at 50.0 µM). In addition, the growth inhibition in assay [5] (setting [7]) was 10%; in assay [5] (setting [8]), 99% (active); in assay [5] (at 50.0 µM) it was 98.6% (active); in assay [6] (setting [7]) it was 11%; in assay [6] (setting [8]) it was 99% (active); in assay [6] (at 50.0 µM), 99% (active).
